The values that follow come from PubChem BioAssay.

Assay [1] in a line: viability loss in pontine glioma line – cell-based, SU-DIPG-XVII, MIPE5.0, CellTiter-Glo, qHTS, dose response (AID 1347060).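 As to AC50: cells exposed to compound for 48 hours before viability readout.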 To be noted: CellTiter-Glo ATP luminescence. (In general: In ATP-based viability assays light output follows the ATP content of the culture.)
The nature of assay [2]: viability loss in pontine glioma line – cell-based, SU-DIPG-XIII, MIPE4.0, CellTiter-Glo, qHTS, dose response (AID 1347061; cut-off not given, nearly all actives have AC50 up to about 37 µM;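 also: cells exposed to compound for 48 hours before readout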). To be noted: CellTiter-Glo ATP luminescence.
The nature of assay [3]: viability loss in pontine glioma line – cell-based, JHH-DIPG-1, MIPE4.0, CellTiter-Glo, qHTS, dose response (AID 1347062; cut-off not given, nearly all actives have AC50 up to about 27 µM;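 as to AC50: cells exposed to compound for two days before readout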). The settings on record: JHH-DIPG-1 viability, CellTiter-Glo ATP luminescence.
A short description of assay [4]: viability loss in pontine glioma line – cell-based, SU-DIPG-XIII, MIPE5.0, CellTiter-Glo, qHTS, dose response (AID 1347064; cut-off not given, nearly all actives have AC50 up to about 23 µM;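 as to AC50: cells exposed to compound for 48 hours before the viability read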). To be noted: CellTiter-Glo ATP luminescence.
Assay [5] in a line: viability loss in pontine glioma line – cell-based, SU-DIPG-XXV, MIPE5.0, CellTiter-Glo, qHTS, dose response (AID 1347065).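 Also: cells exposed to compound for 48 hours before ATP readout.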 To be noted: CellTiter-Glo ATP luminescence.
The nature of assay [6]: growth inhibition of DIPG cells – cell-based, MIPE4.0 library, CellTiter-Glo luminescence, qHTS (AID 1347066; cut-off not given, nearly all actives have AC50 up to about 30 µM;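 also: cells exposed to compound for 48 hours before readout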). To be noted: SU-DIPG-VI viability, CellTiter-Glo ATP luminescence.
The nature of assay [7]: JHH-DIPG-1 glioma cell viability, MIPE5.0 library, CellTiter-Glo luminescence, qHTS (AID 1347067).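 Also: cells exposed to compound for 48 hours before readout.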 To be noted: JHH-DIPG-1 glioma viability, CellTiter-Glo ATP luminescence.
Assay [8] is described as follows: growth inhibition of DIPG cells – cell-based, MIPE5.0 library, qHTS (AID 1347068; cut-off not given, nearly all actives have IC50 up to about 30 µM;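 as to IC50: cells exposed to compound for 48 hours before viability readout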). The settings on record: SU-DIPG-XXV viability.
The nature of assay [9]: viability loss in pontine glioma line – cell-based, SU-DIPG-IV, MIPE4.0, CellTiter-Glo, qHTS, dose response (AID 1347063; cut-off not given, nearly all actives have AC50 up to about 30 µM;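 also: compound exposure lasted 48 hours before the viability readout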). The settings on record: CellTiter-Glo ATP luminescence.
The nature of assay [10]: compounds altering circadian rhythm period length – cell-based, LOPAC library, luminescence reporter (AID 2774; call rule not given here;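 also: values are relative to mean of DMSO wells on each plate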). To be noted: circadian reporter cells, at 7 µM, actives lie on both sides.
The test system of assay [11] is Hepatitis C virus NS3 helicase. The assay can be described thus: blockers of NS3h binding to ssDNA – biochemical, fluorescence polarization, LOPAC1280 library, primary screen (AID 687035; in the data active = inhibition above about 37%). To be noted: Purified HCV NS3 helicase, Cy5-dT15 ssDNA binding fluorescence polarization; stronger effect = higher value; concentration not given here. (In general: Fluorescence polarisation rises when a labelled molecule tumbles more slowly, as on binding a larger partner.)

The nature of assay [12]: compounds altering Cy5-DNA-NS3h complex signal – biochemical, LOPAC1280, artefact control for HCV NS3 helicase inhibitor project (AID 687037; call rule not given here). To be noted: Cy5-DNA-NS3h complex fluorescence interference counterscreen. For orientation: A counterscreen serves to expose hits that act by an unwanted route or on another target.
The subject of assay [13] is Aerobactin synthetase IucA (Klebsiella pneumoniae, hypervirulent). The assay can be described thus: biochemical IucA inhibition screen of LOPAC library by absorbance (AID 1346212; call rule not given here;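 also: 100% = no compound wells and 0% = no enzyme wells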). The settings on record: IucA enzyme assay, absorbance (OD) readout; stronger effect = lower value;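 tested at 8 µM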.
Assay [14] in a line: MELAS cybrid and Rieske KO viability enhancers – cell-based, MELAS cybrids, Rieske KO mouse fibroblasts, CellTiter-Glo, primary screen (AID 1508586;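 active = mean z-score across replicates of 1.96 or higher in either the MELAS or the Rieske mutant cell line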;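 also: z relative to plate mean and SD of compound and empty wells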). The settings on record: low glucose.

Inconclusive results are not listed. Active and inactive are the calls of the source. Unless noted, the limit is not given here; nearly all actives have AC50 up to about 26 µM.

Regarding `CCOP(=O)(OCC)C(C)NC(=O)N(CCCl)N=O` (configuration not stated), the result in assay [1], in assay [2], in assay [3], in assay [4], in assay [5] and in assay [6] was inactive. Also, the compound was classed as inactive in assay [7] and in assay [8].
Usually AC50 stands for the concentration at which the activity in the assay is half-maximal. One may read the IC50 as the concentration needed to halve the response being measured. For `Cc1[nH]nc2ccc(-c3cncc(OC[C@@H](N)Cc4c[nH]c5ccccc45)c3)cc12`, the AC50 in [1] is 833 nM (active); in assay [2] it was 4690 nM (active); in assay [3], 590 nM (active); in assay [9], 3720 nM (active); in assay [4], 742 nM (active); in [5] it was 742 nM (active). The half-maximal activity concentration (AC50) in assay [6] was 14800 nM (active); in assay [7], 525 nM (active). In addition, the half-inhibitory concentration (IC50) in [8] was 1860 nM (active).
The term inhibition denotes the drop in the measured response relative to a control, in per cent. Broadly, the remaining activity is the signal under treatment as a percentage of the control signal. For the compound `N[C@@H](CCl)C(=O)O`, the period change in [10] is 0.125 h (inactive). For the same compound, in [11], the inhibition is -3% (inactive). The fluorescence ratio (interference) in assay [12] is 1 (inactive). Further, in assay [13], the remaining activity is 104% (inactive).
In the case of `CC(=O)O[C@@]12CO[C@@H]1C[C@H](O)[C@@]1(C)C(=O)[C@H](O)C3=C(C)[C@@H](O)C[C@@](O)([C@@H](OC(=O)c4ccccc4)[C@H]21)C3(C)C`, the AC50 in [1] was 23500 nM (active). The compound was classed as inactive in assay [2], in [6], in [7] and in assay [8].
For `CN[C@@H]1Cc2cccc3[nH]c(=O)n(c23)C1`, the result in [1], in [2], in assay [3], in assay [4], in assay [5] and in assay [6] was inactive. Further, the compound was called inactive in assay [7] and in assay [8].
In the case of `C[C@]12COC(=O)C[C@@H]1CC[C@@H]1[C@@H]2CC[C@@]2(C)[C@H]1CC[C@]2(C)O`, the compound was called inactive in assay [1], in assay [2], in [3], in assay [9], in assay [4] and in assay [6]. Further, the outcome in assay [7] and in assay [8] was inactive. Further, the z-score in assay [14] (MELAS cybrid survival, CellTiter-Glo 48 h, stronger effect = higher value) was 0.293 (inactive); in assay [14] (Rieske KO mouse fibroblast survival, CellTiter-Glo 72 h), 0.228.
For the compound `O=C(O)C(=O)c1cn(Cc2ccccc2)c2ccc(-c3ccc(OC(F)(F)F)cc3)cc12`, the compound was classed as inactive in [1], in assay [2], in assay [3], in assay [9], in assay [5] and in assay [6]. The compound was classed as inactive in assay [7] and in assay [8].
